PABP1 MLLE inh: inhibitors of microRNA-mediated deadenylation, human PABP1 MLLE binding; P11940; GST-MLLE / FITC-PAM2 fluorescence polarization; inhibition, % at 20 µM; 360,000 compounds, 0.36% hits; in the data active = inhibition above about 35%, passing the limit was not always enough
PABP polyA inh: blocks human PABP binding to poly(A) RNA; AID 2014; fluorescence polarization; inhibition, % at 35 µM; 290,000 compounds, 1% hits;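 note: calls also rest on retests at 20 µM and on dose response follow-up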
Efflux pump inh: inhibitors of Candida antifungal efflux pumps expressed in yeast | S. cerevisiae Candida pump triplex, Nile Red efflux | inhibition, % at 10 µM | 330,000 compounds, 0.44% hits | AID 485275;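 active = plate passing quality check with inhibition over a set limit, or well fluorescence over plate mean plus 4 SD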;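 note: Nile Red retained in pooled yeast measured as flow cytometry median fluorescence; higher means more Nile Red kept so more efflux inhibition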
ALR inh: human ALR oxidase inhibition via reduced H2O2; P55789; purified ALR, DTT oxidation, H2O2 HRP-luminol luminescence; inhibition, % (concentration not given with the values); 290,000 compounds, 3.8% hits;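 active = mean replicate inhibition above about 79%, with every replicate also reaching it, limit read from the data; inconclusive = only one of the two criteria met; inactive = mean below limit and not every replicate reaching it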
Target sequence (P55789 whole entry, looked up): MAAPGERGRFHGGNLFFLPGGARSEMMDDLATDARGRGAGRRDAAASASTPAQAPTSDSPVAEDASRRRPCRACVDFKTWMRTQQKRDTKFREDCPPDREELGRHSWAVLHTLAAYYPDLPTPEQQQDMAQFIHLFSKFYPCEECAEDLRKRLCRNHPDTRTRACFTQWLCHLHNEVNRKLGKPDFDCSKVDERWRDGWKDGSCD
eIF4H FP inh: inhibitors of RNA binding by human eIF4H; Q15056; eIF4H fluorescence polarization binding assay; inhibition, % at 35 µM; 290,000 compounds, 0.94% hits;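 note: calls also rest on retests at 20 µM and on dose response follow-up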
SUMO HTRF inh: SUMOylation inhibition; P63279; HTRF SUMOylation assay, SAE1/SAE2 + UBC9, in vitro; inhibition, % at 35 µM; 290,000 compounds, 0.36% hits; in the data active = inhibition above about 50%, passing the limit was not always enough; inconclusive = no clear call, values can overlap the other calls
Target sequence (P63279 whole entry, looked up): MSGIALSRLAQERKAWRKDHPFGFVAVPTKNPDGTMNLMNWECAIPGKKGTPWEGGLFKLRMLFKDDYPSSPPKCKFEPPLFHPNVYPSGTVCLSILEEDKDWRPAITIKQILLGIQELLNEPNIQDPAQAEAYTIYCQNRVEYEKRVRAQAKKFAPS
Of the large screens only hits and unclear results are named; the others gave an inactive call. Hits are enriched below; roughly 4.7% of the tested compounds scored in any of these assays. Unless noted, the rule behind the calls is not given here.

Cc1ccc(S(=O)(=O)NCCCNS(=O)(=O)c2ccccc2[N+](=O)[O-])cc1	none
Cc1cc(C(=O)N2CCCC(Nc3ccc(C(C)C)cc3)C2)nn1C (stereo not given)	ALR inh 99
CCCc1[nH]n(-c2nc3ccccc3s2)c(=O)c1C=NCC(C)C	none
O=C1NC(c2cccc(OCc3ccccc3)c2)Nc2ccccc21 (stereo not given)	none (no result: PABP polyA inh, Efflux pump inh, ALR inh, eIF4H FP inh, SUMO HTRF inh)
COc1cccc(NC(=S)N2CCN(S(C)(=O)=O)CC2)c1	none
COC(=O)C1(C)NC(c2cccc(C)c2)C2C(=O)N(c3ccccc3)C(=O)C21 (stereo not given)	none (no result: PABP polyA inh, Efflux pump inh, ALR inh, eIF4H FP inh, SUMO HTRF inh)
O=C(O)c1cccc(NC(=S)N/N=C/c2ccccc2OCc2cccc(Br)c2)c1	eIF4H FP inh 53 (no result: Efflux pump inh, ALR inh)
O=C(NCCCN1CCOCC1)C(=O)N/N=C/c1ccccc1Cl	none
O=C(Cn1c(=O)n(Cc2ccco2)c(=O)c2c3c(sc21)CCCCC3)c1ccccc1	PABP polyA inh 36.0, eIF4H FP inh 74.2
O=C(Nc1cccs1)Nc1ccccc1Br	none
COc1ccc(C(=O)N/C(=C\c2cn(S(=O)(=O)N(C)C)c3ccccc23)C(=O)N2CCCC2)cc1	none (no result: PABP polyA inh, Efflux pump inh, ALR inh, eIF4H FP inh, SUMO HTRF inh)
CCn1c(/C=C/c2ccccc2)nc2ccccc21	none
COc1c(C)cc(C(=O)C2CCCN(C(=O)c3ccc4[nH]ccc4c3)C2)cc1C (stereo not given)	PABP polyA inh inconclusive, eIF4H FP inh inconclusive
C#CC(=O)CC1(CN(Cc2ccccc2)C(=O)OC(C)(C)C)CCCCC1	none (no result: PABP polyA inh, Efflux pump inh, ALR inh, eIF4H FP inh, SUMO HTRF inh)
CN[C@H]1C[C@H]2c3cc(N4CCN(C)CC4)ccc3CCN2C(=O)[C@H]1[C@H](C)O	none (no result: PABP polyA inh, Efflux pump inh, ALR inh, eIF4H FP inh, SUMO HTRF inh)
Nn1c(SCC(=O)Nc2ccc(N3CCOCC3)cc2)nnc1C1CC1	ALR inh 99 (no result: PABP polyA inh, eIF4H FP inh, SUMO HTRF inh)
COc1ccc(C(=O)CSc2nn3c(=O)c(C(C)(C)C)nnc3s2)cc1	ALR inh 97
Cc1ccc(N2CCN(C(=O)N3CCCC3)CC2)cc1C	ALR inh 96
Cn1c(SCc2cccc(F)c2)nnc1-c1ccncc1	none
CC1(NC(=O)Nc2cccc3ccccc23)CCS(=O)(=O)C1 (stereo not given)	none
CCN(CC)S(=O)(=O)c1ccc(NC(=O)COC(=O)c2ccc(NC(=O)CC#N)cc2)cc1	ALR inh 99
Cc1ccc(NC2CCCN(C(=O)c3cccs3)C2)cc1C (stereo not given)	ALR inh 98.5
Cc1ccc(NC(=S)Nc2ccc3[nH]c(=O)[nH]c3c2)cc1C	PABP1 MLLE inh 42.8, ALR inh 90.0
c1ccc(CCCN2CCN(c3ccccc3)CC2)cc1	ALR inh 86
COc1cccc(N2CCN(Cc3ccco3)CC2)c1	ALR inh 87
c1ccc(Cn2nnnc2C(c2cccs2)N2CCCCCC2)cc1 (stereo not given)	none
COC(=O)C1=C(Nc2cc(Cl)cc(Cl)c2)CSC1	ALR inh 99.0
CCOC(=O)C1=C(C)Nc2ccc(C)cc2S1	PABP1 MLLE inh 50.1
O=c1c2sccc2nc(SCc2cc(=O)n3cc(Cl)ccc3n2)n1Cc1ccccn1	ALR inh 88.1
CN(C)CCC#CC(O)(c1ccccc1)c1ccccc1	PABP polyA inh 75.7, eIF4H FP inh 6.6
C[C@@H](NC(=O)/C(C#N)=C/c1ccc(O)c(O)c1)c1ccccc1	ALR inh 99 (no result: PABP polyA inh, eIF4H FP inh, SUMO HTRF inh)
O=C(COC(=O)C12CC3CC(CC(C3)C1)C2)NNC(=O)c1ccccc1	none (no result: PABP polyA inh, eIF4H FP inh, SUMO HTRF inh)
Cc1cccc(C)c1NC(=S)Nc1ccc(Cl)c(Cl)c1	PABP1 MLLE inh 45.4
COc1cccc(N2CCN(CC(=O)NCc3ccccc3)CC2)c1	ALR inh 98
COc1ccc(-c2cc(C(F)F)n3ncc(C(=O)n4ccnc4C)c3n2)cc1	ALR inh 99
Cc1ccc(-c2nnc(SCC(=O)NCC3CCCO3)nc2-c2ccc(C)cc2)cc1 (stereo not given)	none (no result: PABP polyA inh, Efflux pump inh, ALR inh, eIF4H FP inh, SUMO HTRF inh)
CCN1C=C(Cc2cccs2)C2=C(C1)C(c1cccs1)C(C#N)=C(N)O2 (stereo not given)	PABP polyA inh 67, eIF4H FP inh 93 (no result: ALR inh)
Cc1ccc(NC(=O)CSc2nc3ccccc3c(=O)n2CCCN2CCCCC2)cc1C	ALR inh 98
